Laboratory results reported in PubChem BioAssay AID2549 (National Center for Advancing Translational Sciences (NCATS), 2010).
Values joined by “and” are separate entries in the source; they are usually repeats but may differ in a detail not shown here. Identical values can stand only once. Screen size: about 240,000 compounds; about 1,300 (0.54%) were called active. Roughly 1% stayed inconclusive and do not appear here. The call rests on the fitted dose curve; in most records, active means well fitted inhibition curve with a large enough effect; inconclusive means small, poorly fitted or top-dose-only effect; inactive means flat fitted curve, though single readings scatter. The list comes from a sample in which actives are over-represented; it also holds similar structures and randomly drawn compounds. A structure can be active in one record and inactive in another.

target: ATP-dependent DNA helicase Q1 (Homo sapiens) (UniProt P46063); test: qHTS Assay for Inhibitors of RecQ-Like Dna Helicase 1 (RECQ1); details: RECQ1 DNA unwinding, red fluorescence kinetic read; series mostly up to 57.3 µM; activity, negative = inhibition: at the top concentration; further: nearly all actives have a fitted effect of over 30% in size;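 on activity, negative = inhibition: plate controls were vehicle for no effect and no enzyme for full effect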
In short: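 50 nM RECQ1T1 preincubated 15 min with compound in Tris pH 8.0 buffer with MgCl2, DTT, Tween-20 and 2.5 ug/ml poly(dI-dC); started with 200 nM TAMRA/BHQ-2 forked duplex and 2 mM ATP. Unwinding read as fluorescence (525/598 nm), two reads 2 h apart.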
Potency means the concentration at half of the fitted maximal effect.

Chain of ATP-dependent DNA helicase Q1 (Homo sapiens) (P46063 whole entry, looked up): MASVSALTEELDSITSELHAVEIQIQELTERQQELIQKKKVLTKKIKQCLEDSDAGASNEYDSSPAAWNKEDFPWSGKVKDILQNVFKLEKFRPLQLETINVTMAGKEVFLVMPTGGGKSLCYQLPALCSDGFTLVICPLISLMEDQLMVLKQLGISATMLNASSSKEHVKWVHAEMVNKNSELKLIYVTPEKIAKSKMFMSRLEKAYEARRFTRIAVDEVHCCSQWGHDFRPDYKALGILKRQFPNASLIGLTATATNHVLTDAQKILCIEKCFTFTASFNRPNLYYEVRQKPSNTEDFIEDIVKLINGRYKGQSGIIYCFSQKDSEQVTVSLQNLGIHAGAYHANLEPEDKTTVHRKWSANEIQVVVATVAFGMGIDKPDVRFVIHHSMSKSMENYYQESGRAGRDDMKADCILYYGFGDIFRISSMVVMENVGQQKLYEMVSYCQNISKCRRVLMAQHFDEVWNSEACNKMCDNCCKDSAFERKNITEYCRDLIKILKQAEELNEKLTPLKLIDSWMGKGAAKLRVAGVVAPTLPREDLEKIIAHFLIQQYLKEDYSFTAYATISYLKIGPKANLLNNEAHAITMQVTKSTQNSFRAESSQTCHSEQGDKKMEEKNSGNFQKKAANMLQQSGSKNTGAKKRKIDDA

outcome, inactive:
CC(C)C(=O)N1CCC2(CC1)Oc1ccc(F)cc1C(=O)C21CC(c2ccccc2)=NO1 (centres undefined), Fc1ccc(Cl)cc1-c1nc(Nc2ccncc2)c2nccnc2n1, Cc1cc(/C=N/NC(=O)c2cccnc2)c(C)n1CC(C)C, CCC(C)[C@@H](N)C(=O)O (some centres undefined), O=[N+]([O-])c1ccc(N2CCSCC2)cc1O, CC(C)=CCC[C@]1(C)[C@@H](CC=C(C)C)C[C@@]2(CC=C(C)C)C(=O)[C@]1(C(=O)C(C)C)C(=O)C(CC=C(C)C)=C2O, CCOC(=O)C1=NOC(Cn2cc(C(C)=O)c(=O)[nH]c2=O)C1 (centres undefined), Nc1nc2c(ncn2[C@@H]2O[C@H](COP(=O)(O)OP(=O)(O)OP(=O)(O)O)[C@@H](O)C2O)c(=O)[nH]1 (some centres undefined), COc1ccc(CN2CCC(=O)c3ccccc3S2(=O)=O)cc1, O=C1CN(Cc2ccccc2)S(=O)(=O)c2ccccc21, C=C1CCN(C(CC(C)C)C(=O)NCc2cc(OC)c(OC)c(OC)c2)S(=O)(=O)c2ccccc21 (centres undefined)

activity, negative = inhibition, inactive:
CCCN1CCC(=O)N(C(CSc2ccc(C)cc2)Cc2ccccc2)CC1 (centres undefined) -7.14%, O=C(NCc1ccccn1)c1cc(-c2ccccc2Cl)on1 -5.28%, COc1ccc(Cl)cc1C(=O)NNC(=S)NC1CCCC1 21.4%, COc1ccc(NC(=O)Nc2ccc3nsnc3c2)cc1 -33.9%, H-EHIPA-OH -4.14%, CC(=O)Nc1ccc(/C=N/NC(=O)c2cccs2)cc1 -2.49%, CCc1nnc(NC(=O)c2cccc(S(=O)(=O)N(C)c3ccc(OC)cc3)c2)s1 -3.08%, CCOCCOC(=O)C(C)Oc1ccc(Oc2ncc(C(F)(F)F)cc2Cl)cc1 (centres undefined) -19.4%, Cc1ccc(NC(=O)CSc2nc(CSc3ccc(C)cc3)cc(=O)[nH]2)cc1 34.7%, CCCCCOC(=O)NCCOC(=O)Nc1ccc(C(=O)OCC)cc1 -10.1%, COc1cccc(C(=O)Nc2c3c(nn2-c2cccc(C)c2C)CS(=O)(=O)C3)c1OC -0.603%, Cc1ccc(C)c(SCc2nc3sc(C(=O)O)c(C)c3c(=O)[nH]2)c1 2.12%, CC[C@H](C)[C@H](NC(=O)[C@H](CCCNC(=N)N)NC(=O)[C@H](CCCNC(=N)N)NC(=O)[C@H](CC(C)C)NC(=O)[C@H](Cc1ccccc1)NC(=O)CNC(=O)CNC(=O)[C@@H](N)Cc1ccc(O)cc1)C(=O)N[C@@H](CCCNC(=N)N)C(=O)N1CCC[C@H]1C(=O)N[C@@H](CCCCN)C(=O)N[C@@H](CC(C)C)C(=O)N[C@@H](CCCCN)C(=O)N[C@@H](Cc1c[nH]c2ccccc12)C(=O)N[C@@H](CC(=O)O)C(=O)N[C@@H](CC(N)=O)C(=O)N[C@@H](CCC(N)=O)C(=O)O -6.92%, CC(C)(C)N(Cc1ccccc1)C(=O)COC(=O)CCc1c[nH]c2ccccc12 -1.03%, COc1ccc(CC(N)C(=O)NC2C(O)[C@H](n3cnc4c(N(C)C)ncnc43)O[C@@H]2CO)cc1 (some centres undefined) -0.564%, COc1ccc(/C=N/NC(=O)c2ccncc2)cc1CN1CCCc2ccccc21 -10.1%, CCN1C(=O)c2cccc3c(N)ccc1c23 -7.81%, CCC(C)NC(=O)CSC1=Nc2ccccc2C2=NC(CCC(=O)NCc3ccco3)C(=O)N12 (centres undefined) -4.68%, O=C(O)C1CC=CC2CCN(C3CCCCC3)C(=O)C21 (centres undefined) 13.2%, Cc1ccc(-n2nc3c(c2NC(=O)c2ccc4c(c2)OCO4)CSC3)c(C)c1 0.297%, NS(=O)(=O)c1ccc(NC(=O)COC(=O)CCc2c[nH]c3ccccc23)cc1 -1.44%, O=S(O)S(=O)(=O)O -3.85%, Cc1noc(C)c1-c1ccc2ncnc(NCc3ccc4[nH]ccc4c3)c2c1 17.6%, CCOC(=O)CC1C(=O)NCCN1C(=O)COc1ccc(Br)cc1C (centres undefined) -8.2%, O=c1ccn([C@@H]2O[C@H](COP(=O)(O)OP(=O)(O)OP(=O)(O)O)[C@@H](O)[C@H]2O)c(=O)[nH]1 6.8%, COc1ccc(C2/C=C\CN(Cc3ccco3)C(C)C(=O)N2Cc2ccc(F)cc2)cc1 (centres undefined) -12.4%, O=C(CSC1=Nc2ccccc2C2=NC(CC(=O)NCc3ccco3)C(=O)N12)NCc1ccco1 (centres undefined) 9.12%, Cc1cc(=O)[nH]c(SCC(N)=O)c1C#N -0.259%, CCOP(=O)(OCC)C(Nc1cccc(C)c1)c1ccc(F)cc1 (centres undefined) 7.05%, Cc1cc(N(C)C)nc(Cl)n1 -18.3%, CSc1ccccc1N1CCN(CCCCCC(=O)NC2CCCc3ccccc32)CC1 (centres undefined) -8.54%, COC(=O)c1ccc(S(=O)(=O)N2CCC(c3nc4ccccc4o3)CC2)cc1 -1.82%

Potency, active:
c1ccc(CSc2nnc(-c3ccco3)c(-c3ccco3)n2)cc1 11.2 µM, Cc1cccc(-n2nc3c(c2NC(=O)c2ccc(Br)o2)CSC3)c1C 35.5 µM, C[C@@H]1C(c2ccc(F)cc2)=NN(c2ccc(Br)cc2)[C@H]1C(=O)N1CCOC1=O 25.1 µM, O=[N+]([O-])c1ccc(C=Nc2ccc(Cl)cc2Cl)s1 25.1 µM, Cc1ccc(N=C2NC(=O)/C(=C/C=C/c3ccco3)S2)cc1C 22.4 µM, CCOC(=O)C1=NO[C@@]2(C=C(Br)C(=O)[C@H]3O[C@H]32)C1 28.2 µM, O=C(NCc1ccccn1)c1ccc2nc(-c3ccco3)c(-c3ccco3)nc2c1 15.8 µM, Oc1ccc(N=Cc2sc3ccccc3c2Cl)cc1 8.91 µM, CN(C(=O)COC(=O)c1cc(-c2ccco2)nc2ccccc12)C1CCS(=O)(=O)C1 (centres undefined) 14.1 µM

Potency, inactive:
Cc1cc(C)c(OCC(=O)N/N=C/c2ccco2)c(C)c1

Potency, inactive and 28.2 µM (active):
CCCCCC(O)c1cccc(OCc2ccc3ccccc3n2)c1 (centres undefined)
